Five molecules from PubChem BioAssay can be followed below.

Active and inactive are the calls of the source.

Assay [1] is described as follows: binders of probe aFSTL3 on microarray, primary screen, stem cell growth factor project, biochemical, small-molecule microarray, fluorescence 635/667 (AID 1064).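 Also: measures binding of the biotinylated anti-FSTL3 antibody to printed compounds.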 To be noted: higher = more signal.
Assay [2] in a line: binders from COS7 lysate, DM2A8 probe, primary screen, torsin A project, cell lysate, small-molecule microarray, fluorescence 635/667 (AID 1065). To be noted: higher = more signal, COS7 lysate expressing mutant human TOR1A.
The nature of assay [3]: binders of probe aFGF2 on microarray, primary screen, stem cell growth factor project, biochemical, small-molecule microarray, fluorescence 635/667 (AID 1067).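 Also: measures binding of biotinylated aFGF2 protein to printed compounds on slides; z-score merges feature fluorescence and signal-to-noise across triplicate slides.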 To be noted: higher = more signal.
The nature of assay [4]: binders of probe aFGF10 on microarray, primary screen, stem cell growth factor project, biochemical, small-molecule microarray, fluorescence 635/667 (AID 1071).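 Also: score merges 667 nm spot intensity and signal to noise from triplicate slides.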 To be noted: higher = more signal.
Assay [5] concerns the target Neurogenic locus notch homolog protein 2 (Homo sapiens) (UniProt Q04721). The assay can be described thus: Notch2 binders on small-molecule microarrays, primary screen, biochemical, small-molecule microarray, 635 nm fluorescence, stem cell growth factors (AID 1073). To be noted: Notch2 binding, higher = more signal.
Assay [6] concerns the target Pro-neuregulin-1, membrane-bound isoform (Homo sapiens) (UniProt Q02297). The assay can be described thus: NRG1 binders on small-molecule microarrays, primary screen, psychiatric disease protein project, biochemical, small-molecule microarray, fluorescence 635/667 (AID 1075).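 Also: score combines 667 nm spot fluorescence with signal to noise.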 The following applies: NRG1 binding, 635 nm fluorescence, higher = more signal.
Assay [7] deals with Neuregulin-1 EGF-like domain. The assay can be described thus: binders of neuregulin-1 EGF-like domain, primary screen, biochemical, small-molecule microarray, 635 nm fluorescence (AID 1081).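 Also: binding of the protein to compounds printed on small-molecule microarray slides.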 The following applies: small-molecule microarray binding, higher = more signal.
Assay [8] in a line: FRG1 promoter luciferase signal modulators, primary screen, FRG1 inhibition for FSHD, cell-based, C2C12 myotubes, firefly/Renilla luciferase, luminescence (AID 1084). To be noted: higher = more signal, called active from +8 up or from −8 down.
The nature of assay [9]: binders of probe aFST on microarray, primary screen, stem cell growth factor project, biochemical, small-molecule microarray, fluorescence 635/667 (AID 1086).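 Also: score merges 667 nm fluorescence with signal-to-noise of each printed compound spot.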 The following applies: higher = more signal.
Assay [10] can be described thus: binders of probe aHhip on microarray, primary screen, stem cell growth factor project, biochemical, small-molecule microarray, fluorescence 635/667 (AID 1087).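 Also: score merges spot fluorescence at 667nm with spot signal to noise ratio.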 The following applies: higher = more signal.
Assay [11] relates to PRMT1 (protein arginine N-methyltransferase 1). The assay can be described thus: PRMT1 binders on small-molecule microarrays, primary screen, biochemical, small-molecule microarray, 635 nm fluorescence (AID 1088).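 Also: binding of Prmt1 protein to compounds spotted on small-molecule microarray slides.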 To be noted: small-molecule microarray binding, higher = more signal.
Assay [12] can be described thus: yeast growth modulation, basal conditions, primary screen, YJM789 clinical isolate, OD600, 24 h (AID 1089).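 Also: growth of clinical yeast isolate S. cerevisiae YJM 789 seeded 1000 cells per well; test concentration not given here.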 To be noted: S. cerevisiae YJM789 growth, higher = more signal, called active from +8 up or from −8 down.
Assay [13] is described as follows: fission yeast growth modulation, primary screen, strain 972, OD600, 24 h, no modulator (AID 1090).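 Also: basal condition with compound alone and no growth modifier present; test concentration not given here.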 The following applies: S. pombe 972 growth, higher = more signal, called active from +8 up or from −8 down.
Assay [14] in a line: S. cerevisiae growth modulation with rapamycin, primary screen, strain BY4716, OD600, 96 h (AID 1091). Also: test concentration not given here. To be noted: higher = more signal, called active from +8 up or from −8 down.
The target of assay [15] is Torsin-1A-interacting protein 2 (Homo sapiens) (UniProt Q8NFQ8). The assay can be described thus: LULL1 binders on small-molecule microarray, primary screen, cell lysate, human LULL1 lysate, 635/667 nm fluorescence (AID 1092).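 Also: probe is lysate of COS7 cells overexpressing human LULL1; score merges per-feature 667 nm fluorescence with signal-to-noise.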 To be noted: hLULL1 lysate binding, 635 nm fluorescence, higher = more signal.
The nature of assay [16]: E. coli growth modulation, two-sided OD650, primary screen, E. coli filamentation project, strain DRC41, 24 h (AID 1093).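 Also: MC1000 strain lacking acrAB efflux and sulA so SOS filamentation is blocked; test concentration not given here.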 To be noted: OD650, 24 h, higher = more signal, called active from +8 up or from −8 down.
Assay [17] can be described thus: small-molecule microarray binders of probe aLefty2, primary screen, biochemical, biotinylated probe, 635/667 nm fluorescence (AID 1094).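 Also: score merges spot fluorescence near 667 nm with spot signal-to-noise ratio.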 The following applies: higher = more signal.
Assay [18] concerns Noggin (protein binding on small-molecule microarray). The assay can be described thus: Noggin binders on small-molecule microarray, primary screen, biochemical, 635/667 nm fluorescence (AID 1095).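 Also: score merges 667 nm feature fluorescence with signal to noise over triplicate slides.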 The following applies: 635 nm fluorescence, higher = more signal.
The target in assay [19] is Neurogenic locus notch homolog protein 3 (Homo sapiens) (UniProt Q9UM47). The assay can be described thus: NOTCH3 binders on small-molecule microarray, primary screen, biochemical, 635/667 nm fluorescence (AID 1096). To be noted: NOTCH3 binding, 635 nm fluorescence, higher = more signal.
Assay [20] in a line: small-molecule microarray binders of probe aEGFR, primary screen, biochemical, biotinylated probe, 635/667 nm fluorescence (AID 1097).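 Also: probe is a biotinylated anti-EGFR antibody binding compounds printed on slides; score combines fluorescence near 667 nm and signal to noise of each spot.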 To be noted: higher = more signal.

Chain of Neurogenic locus notch homolog protein 2 (Homo sapiens) (Q04721 whole entry, looked up, canonical isoform): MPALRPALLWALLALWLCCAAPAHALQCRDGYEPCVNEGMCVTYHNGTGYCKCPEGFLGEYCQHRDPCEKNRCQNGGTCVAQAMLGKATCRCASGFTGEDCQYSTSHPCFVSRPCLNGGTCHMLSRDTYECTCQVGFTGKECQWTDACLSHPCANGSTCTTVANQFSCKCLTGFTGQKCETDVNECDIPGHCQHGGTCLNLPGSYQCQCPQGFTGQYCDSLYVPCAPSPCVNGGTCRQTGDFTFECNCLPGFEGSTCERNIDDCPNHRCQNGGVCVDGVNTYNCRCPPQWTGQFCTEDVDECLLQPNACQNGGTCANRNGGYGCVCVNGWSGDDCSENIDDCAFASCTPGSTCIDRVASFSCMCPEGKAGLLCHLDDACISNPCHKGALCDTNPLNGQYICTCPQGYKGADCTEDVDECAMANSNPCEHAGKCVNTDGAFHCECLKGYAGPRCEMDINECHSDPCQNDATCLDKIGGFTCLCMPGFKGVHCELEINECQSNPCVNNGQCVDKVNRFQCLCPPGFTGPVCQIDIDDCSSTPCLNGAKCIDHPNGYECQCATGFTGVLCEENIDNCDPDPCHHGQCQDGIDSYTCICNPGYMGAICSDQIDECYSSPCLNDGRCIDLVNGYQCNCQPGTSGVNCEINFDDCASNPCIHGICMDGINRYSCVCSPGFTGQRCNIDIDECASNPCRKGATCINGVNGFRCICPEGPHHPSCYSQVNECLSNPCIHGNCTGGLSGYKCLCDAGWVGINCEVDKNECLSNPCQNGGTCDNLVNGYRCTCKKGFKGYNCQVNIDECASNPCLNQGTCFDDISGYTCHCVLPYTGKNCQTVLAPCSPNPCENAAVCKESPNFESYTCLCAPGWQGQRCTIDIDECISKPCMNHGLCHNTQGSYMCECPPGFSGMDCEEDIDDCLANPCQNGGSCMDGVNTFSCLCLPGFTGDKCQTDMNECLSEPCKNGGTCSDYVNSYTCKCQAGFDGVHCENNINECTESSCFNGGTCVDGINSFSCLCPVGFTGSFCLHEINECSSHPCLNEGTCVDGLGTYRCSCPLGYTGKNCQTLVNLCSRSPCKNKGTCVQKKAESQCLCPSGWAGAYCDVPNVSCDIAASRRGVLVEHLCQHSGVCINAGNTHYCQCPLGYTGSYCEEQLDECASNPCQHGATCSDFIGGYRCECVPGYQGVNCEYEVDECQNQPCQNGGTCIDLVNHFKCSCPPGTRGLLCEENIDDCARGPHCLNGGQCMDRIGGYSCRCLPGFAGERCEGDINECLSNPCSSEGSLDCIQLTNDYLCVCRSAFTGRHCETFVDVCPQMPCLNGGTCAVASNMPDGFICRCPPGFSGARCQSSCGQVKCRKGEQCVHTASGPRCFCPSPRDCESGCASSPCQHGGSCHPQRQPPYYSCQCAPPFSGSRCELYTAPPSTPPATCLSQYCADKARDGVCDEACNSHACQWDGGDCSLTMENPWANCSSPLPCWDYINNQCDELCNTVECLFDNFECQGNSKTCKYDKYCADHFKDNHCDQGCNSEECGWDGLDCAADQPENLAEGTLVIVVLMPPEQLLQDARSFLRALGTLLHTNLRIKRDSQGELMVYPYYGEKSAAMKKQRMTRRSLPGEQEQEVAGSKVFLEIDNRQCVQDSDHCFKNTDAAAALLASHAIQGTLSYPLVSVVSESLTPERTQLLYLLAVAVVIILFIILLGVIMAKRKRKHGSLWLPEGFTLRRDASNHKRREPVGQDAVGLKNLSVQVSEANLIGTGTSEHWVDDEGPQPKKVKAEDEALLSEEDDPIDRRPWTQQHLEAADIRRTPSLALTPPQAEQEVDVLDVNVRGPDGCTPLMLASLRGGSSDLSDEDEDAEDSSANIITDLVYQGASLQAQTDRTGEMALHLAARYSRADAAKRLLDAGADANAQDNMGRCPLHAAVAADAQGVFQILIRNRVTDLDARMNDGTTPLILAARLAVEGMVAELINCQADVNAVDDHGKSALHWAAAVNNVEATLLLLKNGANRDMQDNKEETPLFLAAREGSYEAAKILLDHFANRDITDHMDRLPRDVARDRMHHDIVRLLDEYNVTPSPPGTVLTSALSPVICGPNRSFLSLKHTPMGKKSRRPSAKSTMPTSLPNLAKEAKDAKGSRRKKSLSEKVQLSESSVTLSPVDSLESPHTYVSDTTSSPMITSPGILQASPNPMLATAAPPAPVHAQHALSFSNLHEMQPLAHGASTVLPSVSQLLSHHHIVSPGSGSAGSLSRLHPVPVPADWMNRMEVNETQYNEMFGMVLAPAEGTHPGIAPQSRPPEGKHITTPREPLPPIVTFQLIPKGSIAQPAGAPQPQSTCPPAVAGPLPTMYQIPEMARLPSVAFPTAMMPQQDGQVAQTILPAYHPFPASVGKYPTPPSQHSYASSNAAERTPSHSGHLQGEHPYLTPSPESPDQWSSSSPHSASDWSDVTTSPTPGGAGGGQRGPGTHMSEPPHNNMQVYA
Chain of Pro-neuregulin-1, membrane-bound isoform (Homo sapiens) (Q02297 whole entry, looked up, the tested form may be a part, canonical isoform): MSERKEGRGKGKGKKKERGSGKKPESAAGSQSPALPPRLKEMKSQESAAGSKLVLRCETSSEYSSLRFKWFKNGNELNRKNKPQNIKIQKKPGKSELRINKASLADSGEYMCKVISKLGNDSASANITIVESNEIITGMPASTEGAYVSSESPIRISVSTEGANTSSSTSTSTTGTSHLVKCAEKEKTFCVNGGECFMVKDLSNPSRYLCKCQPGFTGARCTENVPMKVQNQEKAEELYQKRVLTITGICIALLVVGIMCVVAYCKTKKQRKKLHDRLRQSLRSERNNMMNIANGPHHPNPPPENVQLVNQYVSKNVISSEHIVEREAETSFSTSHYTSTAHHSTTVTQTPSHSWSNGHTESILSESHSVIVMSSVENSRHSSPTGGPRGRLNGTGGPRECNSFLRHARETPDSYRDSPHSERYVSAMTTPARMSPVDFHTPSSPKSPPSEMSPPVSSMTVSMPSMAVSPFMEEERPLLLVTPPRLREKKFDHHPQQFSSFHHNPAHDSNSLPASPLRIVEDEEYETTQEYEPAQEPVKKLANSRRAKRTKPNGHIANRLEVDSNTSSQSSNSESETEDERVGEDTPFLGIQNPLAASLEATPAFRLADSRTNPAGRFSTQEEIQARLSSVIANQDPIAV
Chain of Torsin-1A-interacting protein 2 (Homo sapiens) (Q8NFQ8 whole entry, looked up): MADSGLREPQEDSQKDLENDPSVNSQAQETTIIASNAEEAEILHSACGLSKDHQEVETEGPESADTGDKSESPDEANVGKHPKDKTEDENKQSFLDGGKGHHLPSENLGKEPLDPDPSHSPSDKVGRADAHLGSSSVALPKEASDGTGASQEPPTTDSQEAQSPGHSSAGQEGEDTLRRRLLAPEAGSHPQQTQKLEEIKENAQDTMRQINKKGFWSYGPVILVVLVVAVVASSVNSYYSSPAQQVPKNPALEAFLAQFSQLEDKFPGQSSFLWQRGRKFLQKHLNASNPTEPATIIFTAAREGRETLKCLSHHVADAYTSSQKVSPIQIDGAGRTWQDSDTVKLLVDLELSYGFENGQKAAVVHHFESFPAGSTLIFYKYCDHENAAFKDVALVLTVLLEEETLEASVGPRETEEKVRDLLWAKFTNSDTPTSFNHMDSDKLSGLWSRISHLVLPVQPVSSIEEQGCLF

For `COc1ccc(O[C@H]2C=C[C@@H](c3ccccc3)O[C@@H]2CON=C2c3cc(OC)ccc3O[C@H](c3cccc(OC)c3)[C@H]2O)cc1`, the composite z-score in assay [1] is -0.661; in assay [2], 0.354; in [3] it was -0.201; in assay [4], -0.054; in assay [5], 1.38; in assay [6] it was -0.139. Besides, the composite z-score in assay [7] was 0.463; in assay [9] it was 0.34; in assay [10], -0.226; in assay [11], 0.554; in [15] it was 0.585; in assay [17], -0.231. In addition, the values for the composite z-score in [18], in [19] and in assay [20] were 1.4, 0.927 and -0.171, respectively. Moreover, the z-score in assay [8] is 1.82 (inactive); in assay [12] it was -0.0549 (inactive); in assay [13], 0.281 (inactive); in [14], -0.0588 (inactive); in [16] it was 0.0551 (inactive).

On to `O=C(NN=C1C[C@@H](O)[C@@H](O)[C@@H]2[C@@H]3C(=O)N(c4ccc(F)cc4F)C(=O)[C@@H]3CC[C@H]12)OCc1ccccc1`, for which the composite z-score in assay [1] was 0.0775; in assay [2], 1.04; in assay [3] it was -0.152; in assay [4], -0.0134; in assay [5], 0.194; in [6], 1.47. Moreover, the composite z-score in assay [7] is -0.0123; in [9] it was 0.991; in assay [10], 0.0854; in assay [11] it was 0.695; in assay [15], 1.88; in assay [17], -0.0309. For the same molecule, the composite z-score in [18] was found to be 0.128; in assay [19], 0.827; in [20], 0.0443. The z-score is -0.823 (inactive) in [8]; -0.0025 (inactive) in assay [12]; -2.08 (inactive) in [13]; -1.69 (inactive) in assay [14]; 0.782 (inactive) in assay [16].

Consider `CC(=O)OC[C@H]1O[C@H](CC=NO[C@H](C)c2cn([C@@H]3COC[C@H]3O)nn2)C=C[C@@H]1OC(C)=O`, for which the composite z-score is -0.239 in [1]; 0.0556 in assay [2]; -0.131 in assay [3]; 0.294 in [4]; 0.277 in assay [5]; -0.0528 in [6]. For the same molecule, the composite z-score was 0.422 in assay [7]; -0.149 in assay [9]; -0.0673 in [10]; 0.611 in assay [11]; -0.3 in assay [15]; -0.23 in [17]. Besides, the values for the composite z-score in [18], in assay [19] and in [20] were 0.411, 0.212 and -0.0845, respectively. In addition, the z-score in assay [8] is -0.956 (inactive); in assay [12], -2 (inactive); in [13], -0.535 (inactive); in assay [14] it was -0.277 (inactive); in assay [16] it was -0.763 (inactive).

Regarding `O=C1[C@H]2[C@H]3[C@H](O)[C@H](O)CC(=NOC[C@@H](O)COCc4ccco4)[C@@H]3CC[C@H]2C(=O)N1C1CCCCC1`, the composite z-score is -0.679 in assay [1]; 2.04 in [2]; -0.16 in [3]; -0.357 in assay [4]; 0.0224 in assay [5]; -0.459 in assay [6]. For the same molecule, the composite z-score in assay [7] is 1.2; in [9] it was -0.045; in assay [10] it was 0.235; in assay [11] it was 1.39; in assay [15], 1.25; in [17], -0.061. Also, the composite z-score in [18] came to 1.75; in [19], 0.437; in assay [20] it was 0.0583. Further, the z-score in assay [8] is 0.219 (inactive); in assay [12], 1.61 (inactive); in assay [13], -0.0798 (inactive); in assay [14], -0.133 (inactive); in [16], 0.61 (inactive).

As for `CO[C@H]1COC(=O)[C@H](C)COC(=O)[C@@H](OCc2ccccc2)C=C[C@@H]1C`, the composite z-score in assay [1] was -0.411; in assay [2] it was 0.0756; in [3], -0.178; in [4] it was 0.0844; in assay [5] it was -0.501; in assay [6], -0.319. For the same molecule, the composite z-score in assay [7] was -0.365; in [9], 1.27; in [10], 0.449; in assay [11], 0.855; in assay [15], -0.198; in assay [17], -0.241. Further, the composite z-score in assay [18] is 1; in assay [19], -0.732; in [20], -0.188. Moreover, the z-score was -0.224 (inactive) in assay [8]; 0.138 (inactive) in assay [12]; -1.28 (inactive) in assay [13]; -0.876 (inactive) in assay [14]; 0.554 (inactive) in [16].
